Sampled rows, rich in hits. Any-hit rate of the full collection: about 3.4%.
PAFAH1B2 FP inh = PAFAH1B2 (human) inhibition. P68402. recombinant PAFAH1B2, FP-rhodamine activity probe, fluorescence polarization. inhibition, % at 3.39 µM. 340,000 tested, 1.2% active;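 active = inhibition above the mean of all tested compounds plus 3 SD, cut at about 24% in these data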;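 note: 0% = enzyme with DMSO and 100% = wells lacking PAFAH1B2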
PAFAH1B3 inh = blocks human PAF acetylhydrolase 1B catalytic subunit 3; Q15102; recombinant PAFAH1B3, FP-rhodamine probe, fluorescence polarization; inhibition, % at 3.39 µM; 340,000 tested, 0.28% active;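 active = inhibition above the screen-wide average of all tested compounds plus 3 SD, cut at about 25% in these data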;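 note: 0% = enzyme with DMSO only and 100% = wells lacking PAFAH1B3 protein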
pPAFAH inh = pPAFAH (human) enzyme inhibition | inhibition, % at 3.39 µM | recombinant pPAFAH, FP-rhodamine probe fluorescence polarization | 330,000 tested, 1.5% active | Q13093;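 active = inhibition above the mean inhibition across the screen plus 3 SD, cut at about 25% in these data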;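 note: inhibitors block binding of the rhodamine activity-based probe so polarization drops; 0% = enzyme with DMSO and 100% = wells lacking pPAFAH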
PAFAH2 inh = PAFAH2 (human) inhibition. recombinant PAFAH2, FP-rhodamine activity probe, fluorescence polarization. inhibition, % at 3.39 µM. Q99487. 340,000 tested, 0.99% active;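 active = inhibition above the mean over all tested compounds plus 3 SD, cut at about 30% in these data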;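 note: inhibitors block probe labeling of enzyme so polarization drops; 0% = enzyme with DMSO and 100% = wells lacking PAFAH2 protein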
PP5 primary = blocks human protein phosphatase 5 activity. purified PP5c, OMFP substrate fluorescence. inhibition, % at 6.7 µM. 320,000 tested, 0.18% active. AID 1987;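 active = inhibition above the campaign's mean inhibition across all tested compounds plus 3 SD, cut at about 9.5% in these data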;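 note: 0% = DMSO only and 100% = 100 µM cantharidin control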
Target sequence (P53041 whole entry, looked up): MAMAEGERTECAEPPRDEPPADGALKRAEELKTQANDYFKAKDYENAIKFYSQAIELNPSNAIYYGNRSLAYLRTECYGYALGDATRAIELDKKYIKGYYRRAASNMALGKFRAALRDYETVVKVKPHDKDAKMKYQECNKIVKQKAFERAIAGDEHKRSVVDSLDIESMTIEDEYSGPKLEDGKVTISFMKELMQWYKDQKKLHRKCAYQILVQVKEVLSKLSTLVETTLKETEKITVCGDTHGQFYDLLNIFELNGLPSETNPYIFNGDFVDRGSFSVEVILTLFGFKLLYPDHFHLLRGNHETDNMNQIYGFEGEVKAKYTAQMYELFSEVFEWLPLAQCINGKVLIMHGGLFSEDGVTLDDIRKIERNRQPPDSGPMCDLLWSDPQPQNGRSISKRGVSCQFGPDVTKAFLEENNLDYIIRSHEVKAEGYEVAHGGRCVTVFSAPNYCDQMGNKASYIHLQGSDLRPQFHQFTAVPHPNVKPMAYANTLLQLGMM
PP1 counter = blocks human PP1-alpha phosphatase, a PP5 counter-screen | P62136 | purified PP1alpha, OMFP fluorescence | inhibition, % at 6.7 µM | 320,000 tested, 0.9% active | AID 2235;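 active = inhibition above the mean inhibition of all tested compounds plus 3 SD, computed separately for each screening campaign, cut at about 15% in these data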
Starred values were filed as active, the others as inactive; x = not tested or not shown.

SMILES	PAFAH1B2 FP inh	PAFAH1B3 inh	pPAFAH inh	PAFAH2 inh	PP5 primary	PP1 counter
O=C(Nc1cccnc1)c1ccc(Cl)c(S(=O)(=O)N2CCCCC2)c1	10	5	4	4	1	0
CCCOc1cc(NCc2ccccc2)c2ncn(C(C)C)c2c1	4	-6	25*	9	6	3
Cc1cccc(N/C(N)=N/c2nc(C(F)(F)F)cc(=O)[nH]2)c1C	-2	1	7	6	-1	2
O=C(COC(=O)Cn1[nH]c(=O)c2ccccc2c1=O)NNC(=O)c1ccccc1	2	-4	-1	5	1	-4
CN(C)c1ccc(-c2nn3c(-c4ccccc4Cl)nnc3s2)cc1	2	7	15	10	2	16*
O=C(O)Cc1ccc2c(c1)N(S(=O)(=O)c1cccc(C(F)(F)F)c1)CC(C(=O)O)O2 (configuration not stated)	27*	-5	-2	2	1	1
CC1(C)CC2CC(C)(CN2C(=O)CN2C(=O)c3ccccc3C2=O)C1 (configuration not stated)	24*	4	5	-8	1	1
Cc1ccc(-c2nc3ccsc3c(=O)o2)cc1	-1	11	2	66*	1	1
Cc1ccc(SCC(=O)OCC(=O)NCCc2ccccc2)cc1C	12	12	30*	0	2	-4
COc1ccc(-n2c(SCC(=O)NCC3CCCO3)nc3ccccc32)cc1 (configuration not stated)	6	-1	26*	6	0	-2
O=C1CSC(=S)N1/N=C/c1cc(Br)ccc1O	x	x	17	x	1	1
Cn1c(SCC(=O)c2ccc(-c3ccccc3)cc2)nnc1-c1ccco1	4	3	30*	5	0	6
C=CCn1c(SCC(=O)c2ccc(O)c(O)c2)nnc1-c1ccc(C)cc1	1	10	28*	28	1	-5
C#CCOCCOCCOCCNc1nc(N2CCN(C(=O)C(Cc3cc4ccccc4[nH]3)n3cc(C(N)Cc4ccc(O)cc4)nn3)CC2)nc(N2CCN(C(=O)C(CCC(=O)O)n3cc(C(N)C(C)CC)nn3)CC2)n1 (configuration not stated)	-2	1	-2	4	3	-1
CCC(OC(=O)c1nsc(Cl)c1Cl)C(=O)NCCc1ccccc1 (configuration not stated)	6	4	25*	-4	1	0
COc1cc(/C=N/Nc2nc3c(c(=O)n(C)c(=O)n3C)n2Cc2ccccc2)ccc1OC(=O)c1ccco1	0	15	34*	2	1	10
Cc1ccc2nc(NC(=O)c3ccc(OCC4CCCO4)cc3)sc2c1 (configuration not stated)	-5	1	27*	-8	5	-2
CCc1ncc(CN2CCCCC2C(=O)Nc2ccc(Oc3ccccc3)nc2)cn1 (configuration not stated)	3	-1	7	4	1	-1
COc1ccc(CCCN2CCC(CN3CCNC(=O)C3=O)CC2)cc1OC	1	1	x	4	x	x
COC(=O)C1=C(C)N(CCc2c[nH]c3ccc(OC)cc23)C(=O)C1	1	-2	-2	3	-2	-3
COC(=O)CC1(CC(N)=O)SCCS1	2	-2	x	4	x	x
CNC(=O)COc1ccc(S(=O)(=O)Nc2ccc(C)cc2)cc1	5	9	22	-4	-2	-2
COc1ccc(CNC(=O)COC(=O)[C@@H]2CCCN2C(=O)c2cccs2)cc1	7	12	-5	2	x	x
S=c1[nH]nc(-c2ccccc2Cl)n1Cc1ccccc1	27*	-2	8	2	2	-3
NC(=O)COC(=O)c1ccccc1Nc1ccc(SC(F)F)cc1	1	7	20	-1	6	2
SMILES	PAFAH1B2 FP inh	PAFAH1B3 inh	pPAFAH inh	PAFAH2 inh	PP5 primary	PP1 counter
Cc1ccc(NC(=O)C2(c3ccccc3)CCCC2)nc1	15	1	8	3	3	1
Cc1cccc(CNc2ccc(C(CC(N)=O)NC(=O)c3cccc(Br)c3)cc2[N+](=O)[O-])c1 (configuration not stated)	-2	4	-2	8	0	0
Cc1ccc(C(=O)C2=C(O)C(=O)N(Cc3ccco3)C2c2cccc(Br)c2)o1 (configuration not stated)	8	4	0	12	2	22*
CC1CCC(NC(=O)CSc2nncs2)CC1 (configuration not stated)	0	-3	4	4	0	-7
O=C(Nc1ccc(F)cc1)c1cccnn1	5	6	0	8	-1	-1
CCn1c(SCC(=O)N2CCOCC2)nnc1C(C)NC(=O)c1ccccc1 (configuration not stated)	5	4	3	2	2	-1
C=CCN1[C@@H](Cc2ccccc2)COCCS1(=O)=O	5	4	x	-1	x	x
COc1ccccc1C(=O)NC(=O)CSc1ccc(C)c(C)c1	9	1	3	8	x	x
O=C(Oc1c(-c2ccccc2)c(=O)n2c3c(cccc13)CC2)c1ccccc1	x	x	26*	x	2	4
COc1ccc(NS(=O)(=O)c2cc(NC(=O)c3ccc(C)s3)ccc2N2CCOCC2)cc1	0	-4	27*	-9	5	4
Cc1c(C(=O)O)sc2[nH]c(=O)n(Cc3ccccc3)c(=O)c12	4	4	-2	-1	0	-1
COc1cccc(/C=N/NC(=O)c2cc(-c3cccn3C)n[nH]2)c1O	0	7	18	-3	3	16*
O=C(Nc1ccccn1)C1(c2ccccc2)CCCC1	26*	2	1	-4	-1	-3
NS(=O)(=O)c1ccc(Nc2nc(-c3ccc(O)cc3O)cs2)cc1	15	24	27*	11	3	2
NS(=O)(=O)c1ccc(NC2(C(=O)O)CCCC2)cc1	5	6	3	5	1	0
COc1cc(/C=C/C(=O)OCC(=O)Nc2c(C)n(C)n(-c3ccccc3)c2=O)ccc1O	7	9	2	11	-1	-2
Nc1ccccc1/C=C/c1ccccc1N	4	4	x	6	x	x
O=C(O)C1CC=CCC1C(=O)N1CCN(c2nc(-c3ccccc3Cl)c3cc(Br)ccc3n2)CC1 (configuration not stated)	0	3	12	5	0	17*
Cc1ccc(C2CC(=O)NC(SCc3ccccc3)=C2C#N)cc1 (configuration not stated)	8	5	30*	0	3	1
CC(=O)Nc1ccc(NCN2C(=O)[C@@H]3[C@H]4CC[C@H](C4)[C@@H]3C2=O)cc1	0	-1	-3	1	1	7
COc1ccccc1CNC(=O)[C@@H](NC(=O)C1CCN(C(=O)[C@@H]2CCCN2)CC1)C(C)C	0	-15	-4	0	2	-3
CN(C)C(=O)NC1CCCCCCCCCCC1	36*	12	-1	1	-1	2
COc1ccc(OC)c(CCNC(=O)c2ccc3c(=O)[nH]c4c(C(=O)NC(C)C)sc(=S)n4c3c2)c1	24*	21	22	60*	2	-2
Oc1oc(-c2cccc3ccccc23)nc1/C=N/c1nccs1	-3	0	7	5	1	6
Cc1ccc(S(=O)(=O)NC(=O)Nc2ccc(N(C)C)cc2)cc1	6	7	25*	0	1	6
